Compounds without any hit were thinned out: in the full panel of roughly 83,000, 20% have a hit.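 Activity criterion: percent growth below 10, measured after cells in 96-well plates were exposed to a single compound concentration for 48 hours.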 Activity calls are given as the source filed them.

The test system of this test is HL-60(TB) leukemia. Briefly: NCI-60 one-dose screen, 48 h (100 = growth as untreated, 0 = no growth, -100 = all killed). To be noted: 10 µM unless noted.
As to `Cc1cc(=O)oc2cc(OC(=O)CN3CCN(C)CC3)ccc12`, the growth is 122% (inactive).
Then `COc1ccc(C(=O)c2sc3nc4c(cc3c2N)CCCC4)cc1OC`, with 11.4% (inactive); and `CCN1CCN(c2ccc(NC(=O)Nc3nc4ccc(-c5ccccc5OC)cc4s3)cc2)CC1`, with -74.1% (active); and `COc1cccc(-c2cc(C(=O)Nc3ccc(/C=C/c4ccc(OC5CCN(C)CC5)cc4)cc3)ccc2OC)c1`, with 9.98% (active).
Turning to `Cc1ccccc1N1C(=O)c2cc(S(N)(=O)=O)c(Cl)cc2NC1C` (stereo not given), the growth was 87.9% (inactive).
Then `NCCOc1ncccc1/C=C1\C2C=CC=CC2C2C=CC(F)=CC12` (stereo not given), with -24.3% (active).
With `COc1ccc2cc(-c3ccc(-c4ccc(C(=N)N)cc4)s3)ccc2c1`, the growth is 100% (inactive).
In the case of `COc1cccc(/C=C/C(=O)c2cc3c(N)c(C(=O)Nc4ccccc4C)sc3nc2C)c1` it was 26.3% (inactive).
In the case of `CN1CCN(c2ccc(-c3cnc4c(-c5csc6ccccc56)cnn4c3)cc2)CC1` it was 9.53% (active); in that of `CCOC(=O)Nc1cc(-c2ccc(C)c(NS(C)(=O)=O)c2)nn2c(C)nnc12`, 10.8% (inactive); in that of `CCCc1cc2c(=O)c(C(=O)OC)c[nH]c2cc1N(CC)CC`, 91.6% (inactive).
In the case of `COc1ccc2c(c1)sc1nc(-c3ccccc3)c(-c3cccc4ccccc34)n12` it was 6.59% (active); in that of `COc1ccc(C=Nc2c(C(=O)Nc3cccc(Cl)c3C)sc3nc(C)c(C(=O)/C=C/c4ccc(OC)cc4)cc23)cc1`, 9.38% (active); in that of `N#Cc1ccc(O)c(C2=NCC(c3cccc(Oc4ccccc4)c3)O2)c1` (stereo not given), -8.73% (active).
For `Cc1ccc(Nc2nc(NCCO)c3ccccc3n2)cc1C`, the growth is -10.3% (active).
In the case of `COc1ccc2c(c1)c(-c1nonc1-c1cn(C)c3ccccc13)cn2C` it was 2.88% (active); in that of `CC(C)C1=NOC(=O)C1=Cc1cn(-c2ccccc2)nc1-c1ccc(Cl)cc1`, -44.5% (active).
In the case of `N#C/C(=N\Nc1ccccc1)C(=O)Nc1cc(-c2ccccc2)nn1-c1ccccc1` it was 35.4% (inactive); in that of `O=C(NC(Cc1ccc(O)cc1)C(=O)N=Nc1c(O)[nH]c2ccccc12)c1ccccc1` (stereo not given), 101% (inactive); in that of `COc1ccc2c(CCc3ccc(Cl)cc3)c3[n+](cc2c1OC)CCc1cc2c(cc1-3)OCO2`, 10% (inactive).
Then `COC(=O)c1cc(Nc2ccc(O)c3c2C(=O)c2c([N+](=O)[O-])ccc(O)c2C3=O)cc(C(=O)OC)c1`, with 62.3% (inactive).
On to `CCN(CC)CC(=O)Nc1c(C)cccc1C`, for which the growth was 107% (inactive).
Then `C#CCCCCCCC[C@@H]1OC(=O)[C@H]([C@@H](C)CC)NC(=O)[C@@H]([C@@H](C)CC)NC(=O)CC(=O)[C@@H]1C`, with 107% (inactive).
In the case of `CCC(Br)(CC)C(=O)c1ccc(OCC(=O)O)c(Cl)c1Cl` it was 111% (inactive); in that of `CN(Cc1ccccc1)c1nc(Cl)c(C2CC(c3ccc(F)cc3)=NN2C=O)s1` (stereo not given), 102% (inactive); in that of `COc1cc(Nc2cn[nH]c2-c2ccc(Cl)cc2)cc(OC)c1OC`, 14.6% (inactive).
As to `COc1ccc(NC(=O)c2sc3nc(C)c(C(=O)/C=C/c4ccccc4)cc3c2N)cc1`, the growth was 24.2% (inactive).
Then `O=C1CN(CO)C(=O)CN1CO`, with 107% (inactive); and `NC(=S)N/N=C/c1ccc(OC(=O)COc2cc(Cl)c(Cl)cc2Cl)cn1`, with 47.1% (inactive).
Then `NS(=O)(=O)c1ccc(-n2nc(-c3ccccc3)ccc2=O)cc1`, with 89.9% (inactive); and `CC1O[C@@H](OC2[C@H](OC(=O)/C=C/c3ccc(O)c(O)c3)C(COC3O[C@H](C)C(O)C(O)[C@@H]3O)O[C@@H](OCCc3ccc(O)c(O)c3)[C@H]2O)[C@@H](O)C(O)[C@H]1O` (stereo not given in full), with 103% (inactive); and `CCN(CC)CCCC(C)N/C(=C1\C(=O)NC(=O)\C1=C(/NC(C)CCCN(CC)CC)c1cccc(OC)c1)c1cccc(OC)c1` (stereo not given), with -35.6% (active).
Turning to `CCCCc1nc(Cl)c(C2CC(c3ccc(S(N)(=O)=O)cc3)=NN2c2ccc(C#N)cc2)[nH]1` (stereo not given), the growth is 92.7% (inactive).
In the case of `COc1ccc2c(c1)C(=Nc1cc(OC)c(OC)c(OC)c1)C(=O)N2`, the growth is 96.1% (inactive).
As for `Nc1cc(N)c(N)cc1N`, the growth was 29.1% (inactive).
Then `COC(=O)[C@@H](NC(=O)[C@@H](OC)[C@@H]1Cc2cc3cc(OC4CC(OC5CC(O)C(O)C(C)O5)C(O)C(C)O4)c(C)c(O)c3c(O)c2C(=O)[C@H]1OC1CC(OC2CC(OC3CC(C)(O)C(O)C(C)O3)C(O)C(C)O2)C(O)C(C)O1)C(C)C` (stereo not given in full), with 52.4% (inactive); and `O=C(c1ccc(Cl)cc1)C1C(c2ccccc2)C1[N+](=O)[O-]` (stereo not given), with 99.3% (inactive).
Turning to `Oc1c(I)cc(I)cc1CN(Cc1ccccn1)Cc1ccccn1`, the growth was 2.58% (active).
Regarding `O=C(/C=C/c1cccc(Cl)c1)c1ccc(Nc2nc(Nc3ccc(F)cc3)nc(Nc3ccc(Cl)cc3)n2)cc1`, the growth was 52.8% (inactive).
With `O=C(NO)c1ccc(Cn2c(=O)n(-c3ccccc3F)c(=O)c3ccccc32)cc1`, the growth was -1.46% (active).
